Screens as filed in PubChem.
ERb coact inh: ER-beta (human) coactivator binding inhibition; Q92731; TR-FRET ER-beta LBD / SRC1-Cy5 peptide binding; receptor agonist-loaded with 1 µM estradiol; inhibition, % at 25.6 µM; 86,000 compounds, 1.3% hits;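 active = compounds whose percent inhibition of the receptor-coactivator binding signal exceeds about 50% in the single-dose screen, limit read from the data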;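 note: 0% = receptor plus peptide wells without compound and 100% = peptide-only wells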
Target sequence (Q92731 whole entry, looked up, the tested form may be a part): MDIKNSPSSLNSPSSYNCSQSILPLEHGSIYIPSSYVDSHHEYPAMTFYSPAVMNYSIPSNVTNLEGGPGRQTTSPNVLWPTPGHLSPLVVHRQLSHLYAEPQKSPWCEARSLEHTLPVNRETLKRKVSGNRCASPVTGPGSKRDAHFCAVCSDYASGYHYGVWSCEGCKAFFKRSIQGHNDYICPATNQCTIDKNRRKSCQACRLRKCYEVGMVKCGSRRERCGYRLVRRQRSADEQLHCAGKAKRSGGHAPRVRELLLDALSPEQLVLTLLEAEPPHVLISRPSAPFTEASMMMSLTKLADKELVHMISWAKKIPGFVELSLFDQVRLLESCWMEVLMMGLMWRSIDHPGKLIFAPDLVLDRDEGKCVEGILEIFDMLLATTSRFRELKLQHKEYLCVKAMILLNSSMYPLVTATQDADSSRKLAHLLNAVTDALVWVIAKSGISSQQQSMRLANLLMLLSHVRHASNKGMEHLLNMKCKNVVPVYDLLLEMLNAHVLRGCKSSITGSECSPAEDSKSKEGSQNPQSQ
Candida biofilm: kills Candida albicans biofilms; 85,000 compounds, 0.14% hits; C. albicans biofilm + clotrimazole, Alamar Blue; inhibition, % at 6 µM;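 active = inhibition above 20%; inactive = inhibition below 20%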;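 note: preformed 24 hr biofilms exposed to compound for 48 hr; 0% = biofilm without compound and 100% = blank killed by clotrimazole plus chlorhexidine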
Smad3 inh: Smad3 (human) transcription factor binding inhibition; TR-FRET Smad3/Dy647-FoxH1 peptide binding, europium anti-His; inhibition, % at 25 µM; 88,000 compounds, 0.29% hits;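 active = compounds that reduce the energy-transfer binding signal between the protein and its labelled peptide by more than half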;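 note: 0% = Smad3 plus labelled peptide maximal FRET and 100% = peptide-only background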
HePTP inhibitor: human HePTP phosphatase inhibition | P35236 | inhibition, % at 20 µM | recombinant HePTP phosphatase activity, OD absorbance | 110,000 compounds, 0.64% hits; in the data active = inhibition above about 50%;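 note: plate controls were vehicle for no effect and reference inhibitor for full effect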
ERa coact pot: enhances coactivator binding to human estrogen receptor alpha; P03372; coactivator binding (% of control), % at 25.6 µM; 86,000 compounds, 1.3% hits; TR-FRET ERalpha-LBD/SRC-Cy5 coactivator binding, 2 h; 100 = basal binding, no effect; in the data active = activity above about 200%;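 note: binding measured in presence of low estradiol as agonist stimulus; 0% = peptide alone without receptor and 100% = receptor with peptide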
ERa coact inh: ER-alpha (human) coactivator binding inhibition. P03372. TR-FRET ER-alpha LBD / SRC-1 peptide, estradiol-bound. inhibition, % at 25.6 µM. 86,000 compounds, 1.7% hits. AID 629; in the data active = inhibition above about 50%;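 note: 0% = receptor plus peptide control and 100% = peptide only without receptor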
The depositor's hits bear a star; [ ] = dose if it differs, or a comment. In the library only some 2.9% were active in any assay of this set; here they are far more common.

Screening Cc1ccc(C(=O)Cn2c(NCCCO)nc3ccccc32)cc1 returned HePTP inhibitor -13.0.
Screening CCN(CC)S(=O)(=O)c1ccc(Nc2nc3ccccc3n3nnnc23)cc1 returned ERb coact inh 36.9, Candida biofilm 5.0, Smad3 inh -4.5, HePTP inhibitor 0.7, ERa coact pot 77.6 and ERa coact inh 84.6*[fluorescence artefact?].
For CCOC(=O)c1cnc(-n2nc(C)cc2C)nc1NCCc1ccccc1 the results were ERb coact inh 1.6, Candida biofilm 7.8, Smad3 inh -7.8, HePTP inhibitor 5.3, ERa coact pot 90.8 and ERa coact inh -5.7.
CCN(CC)S(=O)(=O)c1cc(C(=O)O)ccc1Cl was read as ERb coact inh 4.2, Candida biofilm -3.4, Smad3 inh 4.9, HePTP inhibitor -3.6, ERa coact pot 102.8 and ERa coact inh 4.2.
For CCN(CC)C(=O)C1CC(=O)N(c2ccc(F)c(Cl)c2)C1 (stereo not drawn) the results were ERb coact inh 66.9*[fluorescence artefact?], Candida biofilm 8.9, Smad3 inh -16.4, HePTP inhibitor 7.9, ERa coact pot 101.3 and ERa coact inh 4.4.
Screening Cc1c(OCc2ccc(C(=O)O)o2)ccc2c3c(c(=O)oc12)CCC3 returned ERb coact inh 46.9, Candida biofilm -6.7, Smad3 inh -3.7, HePTP inhibitor 29.5, ERa coact pot 49.0 and ERa coact inh 39.8.
For O=C(NCc1ccccc1)c1ccc(C(=O)N(C2CCCCC2)C2CCCCC2)cc1 the results were ERb coact inh 5.5, Candida biofilm 75.7*, Smad3 inh -3.4, ERa coact pot 75.9 and ERa coact inh 1.2.
For CCCCOc1cccc(C(=O)Nc2ccc(NC(=O)c3ccco3)c(OC)c2)c1 the results were HePTP inhibitor 0.6.
For CN1CCN(c2nc3ccccn3c(=O)c2/C=C2\SC(=S)N(C)C2=O)CC1 the results were HePTP inhibitor -1.9.
`CCc1ccc(CN2CCN(C(=O)c3ccc(OC)cc3)CC2)cc1` gave HePTP inhibitor 11.2.
`COc1ccc(NC(=O)c2ccco2)cc1N` gave ERb coact inh 60.9*, Candida biofilm 0.2, Smad3 inh 11.3, HePTP inhibitor -7.2, ERa coact pot 49.7 and ERa coact inh 55.4*.
`CCN(CC)C(=O)CSc1nc(N)c(C#N)c(-c2cccs2)c1C#N` gave ERb coact inh 1.7, Candida biofilm 4.2, Smad3 inh 3.3, ERa coact pot 221.5*[fluorescence artefact?] and ERa coact inh 17.3.
For COc1ccc2c(=O)c3c(=O)n(Cc4ccco4)c(-c4ccco4)nc3oc2c1 the results were ERb coact inh 60.3*, Candida biofilm -0.9, Smad3 inh 15.4, ERa coact pot 48.8 and ERa coact inh 75.2*[fluorescence artefact?].
For C=CCOc1ccc(/C=C2\C(=O)NC(=S)N(c3ccc(Br)cc3)C2=O)cc1OC the results were HePTP inhibitor 3.6.
Screening CCOC(=O)C(CCCOc1cc(C)ccc1C)C(=O)OCC returned HePTP inhibitor -5.0.
CCN1C(=O)CC(C(=O)NC)SC1=Nc1cc(Cl)c(O)c(Cl)c1 (stereo not drawn) was read as ERb coact inh 50.2*[fluorescence artefact?], Candida biofilm 9.7, Smad3 inh -21.9, HePTP inhibitor -8.6, ERa coact pot 81.4 and ERa coact inh 31.3.
Screening CC1=C(C(=O)OC(C)C)C(c2ccco2)NC(=O)N1 (stereo not drawn) returned ERb coact inh 54.7*[fluorescence artefact?], Candida biofilm 3.4, Smad3 inh 11.3, ERa coact pot 55.5 and ERa coact inh 35.2.
`c1ccc(-c2nnc(N3CCN(c4ccccn4)CC3)c3ccccc23)cc1` gave ERb coact inh -5.6, Candida biofilm 0.6, Smad3 inh -3.1, HePTP inhibitor 8.6, ERa coact pot 113.1 and ERa coact inh -2.6.
Cc1ccc2nc(N3CCN(S(=O)(=O)c4ccc(C)c(Cl)c4)CC3)c(C#N)cc2c1 was read as ERb coact inh 50.1*[fluorescence artefact?], Candida biofilm 1.9, Smad3 inh -2.1, ERa coact pot 243.9*[fluorescence artefact?] and ERa coact inh 48.0.
For CCOC(=O)N1CCC(N2Cc3cccc(C(=O)NCc4ccc(OC)cc4)c3C2=O)CC1 the results were ERb coact inh 18.8, Candida biofilm 7.1, Smad3 inh -4.8, HePTP inhibitor 8.6, ERa coact pot 86.1 and ERa coact inh 19.3.
`Cc1ccc(NC(=O)N(Cc2ccccc2)C(C)C2CC2)cc1` (stereo not drawn) gave HePTP inhibitor 102.4*.
`COc1c([N+](=O)[O-])c(=O)oc2ccccc12` gave HePTP inhibitor -9.0.
Cc1ccc(C)c(Cn2c(=O)n(CCC(=O)NCc3ccco3)c(=O)c3sccc32)c1 was read as ERb coact inh -3.8, Candida biofilm 6.8, Smad3 inh -16.6, HePTP inhibitor 6.6, ERa coact pot 204.6* and ERa coact inh 20.5.
Screening COc1ccc(CN2C(=O)c3cccnc3C2Nc2cc(Cl)ccc2OC)cc1 (stereo not drawn) returned ERb coact inh -9.2, Candida biofilm 0.4, Smad3 inh 3.8, HePTP inhibitor 1.2, ERa coact pot 357.0*[fluorescence artefact?] and ERa coact inh -36.7.
`Cc1ccc2oc(-c3ccc(NC(=O)c4ccc(-c5ccc(Cl)cc5)o4)cc3O)nc2c1` gave HePTP inhibitor 93.7*.
CCCOc1cccc(C(=O)Nc2nc(-c3ccc(F)cc3F)cs2)c1 was read as HePTP inhibitor 94.9*.
For c1cncc(-c2nc(-c3ccco3)cs2)c1 the results were ERb coact inh 60.4*[fluorescence artefact?], Candida biofilm 10.8, Smad3 inh 1.7, HePTP inhibitor -1.9, ERa coact pot 83.5 and ERa coact inh 5.2.
For O=C(CSc1cn(CCNC(=O)c2ccccc2)c2ccccc12)NCc1ccco1 the results were ERb coact inh 14.0, Candida biofilm 21.6*, Smad3 inh -8.0, HePTP inhibitor -0.8, ERa coact pot 92.5 and ERa coact inh 6.7.
Screening O=C1c2ccc(-c3nc4ccccc4o3)cc2C(=O)N1Cc1cccnc1 returned ERb coact inh -14.7, Candida biofilm 5.5, Smad3 inh 14.2, HePTP inhibitor 7.8, ERa coact pot 369.5* and ERa coact inh -2.0.
For Cc1oc2nc(SCC(=O)NCCCO)nc(N)c2c1C the results were ERb coact inh 63.9*, Candida biofilm 4.4, Smad3 inh -4.4, ERa coact pot 101.4 and ERa coact inh -8.4.
COc1ccc(-c2nn(C)c(=O)c3ccccc23)cc1NC(=O)Cn1nc(C)c2ccccc2c1=O was read as ERb coact inh 50.4*[fluorescence artefact?], Candida biofilm 4.9, Smad3 inh -8.0, HePTP inhibitor -5.5, ERa coact pot 287.4*[fluorescence artefact?] and ERa coact inh 63.2*.
`O=C(OCc1cccc2ccccc12)c1ccc2c(=O)[nH]c(CN3CCOCC3)nc2c1` gave ERb coact inh -0.1, Candida biofilm 3.2, Smad3 inh 5.9, HePTP inhibitor 4.2, ERa coact pot 142.0 and ERa coact inh -1.1.
O=C(O)COc1c(Cl)cc(/C=C2\C(=O)NC(=O)N(c3ccc(F)cc3)C2=O)cc1Cl was read as HePTP inhibitor -9.1.
For O=C1c2ccccc2C(=O)N1c1ccc2[nH]c(=S)sc2c1 the results were HePTP inhibitor 3.3.
